PubChem BioAssay (Tox21)
Inconclusive results are not listed. Calls of active or inactive are those of the source. Calls come from the whole dose curve; as a rule, active = well fitted activation curve with a large enough effect in the repeat runs; inconclusive = weak or mixed curves, or effect the other way; inactive = no such curve, though single readings can be large or run the other way.

test: qHTS assay to identify small molecule agonists of the retinoic acid receptor (RAR) signaling pathway (AID 1159553); conditions: C3RL4 RARE luciferase reporter, agonist, 6 h; series mostly up to 73.3 µM; activation: at the top concentration
Source text: National Center for Advancing Translational Sciences [NCATS] NIH Chemical Genomics Center [NCGC] U.S. Environmental Protection Agency [EPA] National Institutes of Environmental Health Sciences [NIEHS] National Toxicology Program [NTP] Assay overview: All-trans Retinoic acid (atRA) is the potent natural metabolite of retinol and plays an important role in normal embryonic development and maintenance of cellular phenotype in adult animals. atRA is the activating ligand for the retinoic acid receptors (RARs) which form heterodimers with retinoid X receptors (RXRs) on the retinoic acid response element (RARE). Through activation of the RAR/RXRs nuclear receptors, atRA regulates the transcription of a large number of protein-coding genes and regulatory RNAs. Intracellular levels of atRA are controlled by the retinol signaling pathway (RSP) that regulates the biosynthesis and catabolism of atRA to maintain physiological levels. Chemicals that interfere with the RSP can cause abnormal intracellular levels of atRA and therefore are potential developmental toxicants. To assess compounds for the potential adverse effect on embryonic development through interfering with retinol signaling, a cell-based RARE luciferase reporter gene assay was used. C3RL4 cell line (OARSA/CFSAN/FDA, Laurel, MD) was used to screen Tox21 10K compound library for identifying activators of the RSP.
Assay Protocol Summary: C3RL4 cells were seeded at 1,000/well in 5 uL of assay medium into white solid 1,536-well tissue culture plates (Greiner Bio-One North America Inc. Monroe, NC) using a Multidrop Combi (Thermo Scientific, Waltham, MA) dispenser. After incubation at 37 C and 5% CO2 for an overnight, 23 nL of compounds dissolved in DMSO, positive control or DMSO only were transferred by a Pintool station (Kalypsys, San Diego, CA). After 6 hr incubation at 37 C and 5% CO2, 5 uL of Amplite Luciferase reagent (AAT Bioquest Inc. Sunnyvale, CA) was added to each assay plate using a Flying Reagent Dispenser (FRD) (Aurora Discovery, San Diego, CA). Luminescence was quantified on a ViewLux plate reader (PerkinElmer, Waltham, MA) after 30 min incubation at room temperature.
% is set by controls: 0 for no effect and ±100 for the full control effect; potency is the fitted concentration of half-maximal effect.

Row | SMILES | activation | Potency
1 | Cc1oc(-c2ccccc2)nc1CCC(=O)c1ccc(CC2SC(=O)NC2=O)cc1 (stereo not given) | -0.15% (inactive) | –
2 | NNc1nc(-c2ccc([N+](=O)[O-])cc2)cs1 | – | 54500 nM (active)
3 | O=C(Nc1ccc(Oc2ccc(Cl)cc2)c(Cl)c1)c1cc(I)cc(I)c1O | -9.28% (inactive) | –
4 | N#CC1(c2ccc(F)cc2)CCC(=O)CC1 | 2.75% (inactive) | –
5 | O=C(O)c1c(Cl)cccc1Cl | 2.16% (inactive) | –
6 | CCCCCCCCOC(=O)c1ccc(O)cc1 | – | inactive
7 | Nc1ccc2cc(S(=O)(=O)O)cc(O)c2c1N=Nc1ccccc1C(F)(F)F | 2.8% (inactive) | –
8 | OCCN(CCO)c1nc(N2CCCCC2)c2nc(N(CCO)CCO)nc(N3CCCCC3)c2n1 | -11.6% (inactive) | –
9 | C=CC(=O)OCC(CO)(COCC(COC(=O)C=C)(COC(=O)C=C)COC(=O)C=C)COC(=O)C=C | – | 957 nM (active)
10 | O=c1[nH]cnc2nc[nH]c12 | 1% (inactive) | –
11 | Cc1onc(-c2c(Cl)cccc2Cl)c1C(=O)N[C@@H]1C(=O)N2[C@@H]1SC(C)(C)[C@@H]2C(=O)O | -4.07% (inactive) | –
12 | COc1ccc(C(=O)/C(Br)=C\C(=O)O)cc1 | – | 27300 nM (active)
13 | O=[N+]([O-])c1cc(Cl)c(Cl)c(Cl)c1Cl | -4.37% (inactive) | –
14 | CC(C)(C)C1CCC(CC2=C(O)c3ccccc3C(=O)C2=O)CC1 (stereo not given) | -11% (inactive) | –
15 | O=[N+]([O-])c1ccccc1Nc1ccccc1 | 2.4% (inactive) | –
16 | Cc1cccc(S(=O)(=O)O)c1C | 0.144% (inactive) | –
17 | O=c1c(-c2ccccc2)c1-c1ccccc1 | -22.8% (inactive) | –
18 | O=C(NO)C1(NS(=O)(=O)c2ccc(Oc3ccc(F)cc3)cc2)CCOCC1 | 0.741% (inactive) | –
19 | COc1cc(-c2ccc(N=C=O)c(OC)c2)ccc1N=C=O | 0.431% (inactive) | –
20 | O=C(O)c1ccc(Cl)c(Cl)c1 | -2.61% (inactive) | –

Row | SMILES | activation | Potency
21 | CSc1cnc(C)cn1 | 1.23% [at 94.8 µM] (inactive) | –
22 | CCCCCCCCCCCCCCCS(=O)(=O)Oc1ccccc1 | 0.529% (inactive) | –
23 | CCOC(=O)/C=C(C)/C=C/C=C(C)/C=C/c1c(C)cc(OC)c(C)c1C | – | 531 nM (active)
24 | C[n+]1ccn(Cc2ccccc2)c1 | 0.584% (inactive) | –
25 | N=C1C=CC(=C(c2ccc(N)cc2)c2ccc(N)cc2)C=C1 | -3.85% (inactive) | –
26 | CC(C)CCCCCCCCCCCCCCC(=O)O | -2.2% (inactive) | –
27 | C[C@H]1[C@H]2CC[C@H]3[C@@H]4CC=C5C[C@@H](N(C)C)CC[C@]5(C)[C@H]4CC[C@]23CN1C | -3.13% (inactive) | –
28 | ON=C1CCCC1 | -0.131% [at 94.8 µM] (inactive) | –
29 | Cc1[nH]cnc1C[C@H]1CCc2c(C)c3ccccc3n2C1=O | -2.3% (inactive) | –
30 | CCCCCCCCCOC(=O)c1ccc(O)cc1 | 4.98% (inactive) | –
31 | CCCCC(CC)COP(=O)(O)OCC(CC)CCCC (stereo not given) | -3.64% (inactive) | –
32 | Cc1ccc2oc(CN(Cc3ccccc3)C(=O)Nc3c(F)cc(F)cc3F)c(-c3ccc(Cl)cc3)c2c1 | -8.01% (inactive) | –
33 | CCCCCOc1ccccc1/C(=C\SC)n1ccnc1 | – | 33500 nM (active)
34 | CCC(N)(CO)CO | -1.88% [at 94.8 µM] (inactive) | –
35 | COc1ccc(-c2ccc3cc(C(=O)O)ccc3c2)cc1C12CC3CC(CC(C3)C1)C2 | – | 29.8 nM (active)
36 | CCOC(=O)O[C@]1(C(=O)OCCl)CC[C@H]2[C@@H]3CCC4=CC(=O)C=C[C@]4(C)[C@H]3[C@@H](O)C[C@@]21C | -11.5% (inactive) | –
37 | O=C(Oc1ccccc1)c1ccccc1C(=O)Oc1ccccc1 | -8.84% (inactive) | –
38 | CN(C)[C@@H]1C(=O)C(C(N)=O)=C(O)[C@@]2(O)C(=O)C3=C(O)c4c(O)cccc4C[C@H]3C[C@@H]12 | -5.15% (inactive) | –
39 | COc1cccc2c1C(=O)c1c(O)c3c(c(O)c1C2=O)C[C@@](O)(C(=O)CO)C[C@@H]3O[C@H]1C[C@H](N)[C@H](O[C@@H]2CCCCO2)[C@H](C)O1 | -6.09% (inactive) | –
40 | O=C(Nc1cccc([N+](=O)[O-])c1)c1cc2ccccc2cc1O | – | 969 nM (active)
